The structures appear in SMILES notation.

The nature of the assay: binders of probe aHhip on microarray, primary screen, stem cell growth factor project, biochemical, small-molecule microarray, fluorescence 635/667 (AID 1087).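 Also: score merges spot fluorescence at 667nm with spot signal to noise ratio.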 The note with it: higher = more signal.
`CC(C)c1ccc(NN2C(C(O)C3CCCCC3)C=CC3C(=O)N(c4ccccc4)C(=O)C32)cc1` (stereo unspecified) returned a composite z-score of 0.142. Regarding `COc1ccc(C(=O)Nc2ccc(CN3C(=O)[C@]4(O[C@H](CC(=O)N(CCO)Cc5ccccc5)[C@@H]([Si](C)(C)c5ccc(OC)cc5)[C@@H]4C)c4ccccc43)cc2)cc1`, the composite z-score was -0.0994. In the case of `CCOC(=O)C=C1C[C@@H](c2cccc([N+](=O)[O-])c2)O[C@@H](c2cccc([N+](=O)[O-])c2)O1`, the composite z-score was -0.226. For `CC[C@@H]1C=C(C(=O)O)[C@H](c2cccc(Cl)c2)N1S(=O)(=O)c1ccc(C)cc1`, the composite z-score amounted to 0.0424.

Compound `C=CCOC(=O)[C@H]1[C@@H]2C(=O)O[C@@H](c3ccccc3)[C@@H](c3ccccc3)N2[C@@H](c2ccc(OCCOC(=O)[C@@H]3C[C@@H]4C(=O)N[C@@H](Cc5ccccc5)C(=O)N4[C@@H]3c3ccc(O)cc3)cc2)[C@]12C(=O)Nc1ccc(I)cc12` gave a composite z-score of -0.0645. Next, `COC(=O)C1=CC(c2ccc(CO)cc2)=CC(C2CC2)N(Cc2cc3c(cc2Br)OCO3)C=C1C(=O)OC` (stereo unspecified): 0.0278; `O=C1O[C@H](c2ccccc2)[C@H](c2ccccc2)N2[C@H]1[C@@H](C(=O)O)[C@]1(C(=O)Nc3ccc(C#CC4(O)CCCCCC4)cc31)[C@H]2c1ccccc1OCCO`: 0.781. `CCCCCCc1nc(-c2ccc(OC)nc2)c(C)c2c1[Si](C(C)C)(C(C)C)OC2`: the composite z-score was -0.0994. On to `[N-]=[N+]=NCc1ccccc1[C@H]1OC(c2ccc(OCCCO)cc2)=N[C@@]1(Cc1ccccc1N=[N+]=[N-])C(=O)N1CCOCC1`, for which the composite z-score was -0.0994.

As for `C=CCOC(=O)[C@H]1[C@@H]2C(=O)O[C@@H](c3ccccc3)[C@@H](c3ccccc3)N2[C@@H](c2ccc(OCCOC(=O)[C@H]3C[C@H]4C(=O)NCC(=O)N4[C@H]3c3cccc(OCCO)c3)cc2)[C@]12C(=O)Nc1ccc(I)cc12`, the composite z-score was found to be 0.28.

In turn, `COCCOC(=O)N1C(=O)[C@@]2(c3cc(C#CCNC(N)=O)ccc31)[C@H](C(N)=O)[C@H]1C(=O)O[C@H](c3ccccc3)[C@H](c3ccccc3)N1[C@@H]2c1ccc(O)cc1` yielded a composite z-score of -0.287. `C=C1C(=O)C=C2CN(C(=O)c3ccccc3)[C@@](Cc3ccc(F)cc3)(C(=O)OC)[C@@H]12` displayed a composite z-score of -0.129. Next, `CC(C)(C)OC(=O)N1[C@@H](C=C(Br)Br)COC1(C)C`: 0.0302; `O=C1C[C@@](C(=O)NCC(F)(F)F)(c2ccc([N+](=O)[O-])cc2)[C@@H](c2ccc(CO)cc2I)N1CC12CC3CC(CC(C3)C1)C2`: -0.239; `Cc1cccc([C@H]2C[C@H]3C(Br)=C[C@@]2(CO)C(=O)[C@]32CO2)c1`: -0.0994. With `COC(=O)C(CC#Cc1ccc2c(c1)[C@]1(C(=O)N2)[C@H](c2ccccc2OCCO)N2[C@H](c3ccccc3)[C@H](c3ccccc3)OC(=O)[C@H]2[C@@H]1C(=O)N1CCN(c2ncccn2)CC1)C(=O)OC`, the composite z-score is -0.11. For the compound `O=C1NC(=O)C2C1C=CC(C(O)c1ccc(F)cc1)N2Nc1ccc(Cl)cc1Cl` (stereo unspecified), the composite z-score was -0.374.

The compound `C=CCOC(=O)[C@@H]1[C@H]2C(=O)O[C@H](c3ccccc3)[C@H](c3ccccc3)N2[C@H](c2ccc(OCCOC(=O)[C@@H]3C[C@@H]4C(=O)N[C@@H](CC(C)C)C(=O)N4[C@@H]3c3ccc(O)cc3)cc2)[C@@]12C(=O)Nc1ccc(I)cc12` came in with a composite z-score of 0.383. For `COC(=O)c1ccc(OC)c(/C=C\CC(OC(=O)c2ccncc2)c2ccccc2)c1` (stereo unspecified), the composite z-score was found to be 0.0514.

In the case of `COC(=O)[C@@]1(Cc2ccc(F)cc2)[C@H]2c3cc(C(=O)N4CCCC4)n(CCSCCO)c3C[C@H]2CN1C(=O)c1ccccc1`, the composite z-score was -0.174. The result for `Cc1c(NC(=O)/C(C#N)=C/C=C/c2ccc([N+](=O)[O-])cc2)c(=O)n(-c2ccccc2)n1C` reads -0.0867. `COc1ccc([Si](C)(C)[C@H]2[C@H](CC(=O)N(CCO)Cc3ccccc3)O[C@@]3(C(=O)N(Cc4cccc(N5CCCCC5=O)c4)c4ccccc43)[C@@H]2C)cc1` showed a composite z-score of -0.166. The compound `O=C1c2ccccc2[C@@]2(Cc3ccccc3N(CC(F)(F)F)C2=O)[C@H](c2ccc(CO)cc2)N1Cc1ccccc1` returned a composite z-score of -0.129.

Take `CC(C)C[C@@H]1NC(=O)[C@@H]2C[C@H](C(=O)NCCCCCNC(=O)CS)[C@H](c3ccc(O)cc3)N2C1=O`: the composite z-score is -0.0994. `COc1ccc(C(O)C2C=CC3C(=O)N(C)C(=O)C3N2Nc2ccccc2)cc1` (stereo unspecified) yielded a composite z-score of -0.271. Consider `Cc1ccc(S[C@]2(C(=O)NCCN3CCOCC3)CC(=O)N(C(C)C)[C@@H]2c2ccc(CO)cc2I)cc1`, for which the composite z-score is -0.166.
